# PubChem BioAssay (NCATS)
# Inconclusive results are not listed. Some structures have more than one record in an assay (separate samples or runs), and their calls can disagree. Calls of active or inactive are those of the source. Unless noted, the call rests on the fitted dose curve; in most records, active means well fitted curve in the direction sought with a large enough effect; inconclusive means small, poorly fitted or top-dose-only effect, or another doubt; inactive means no such curve, though single readings can be large; an effect the other way counts as inactive or inconclusive.
# Key:
# [1] = biological target: Cytochrome P450 2C19 (Homo sapiens) (UniProt P33261); test: qHTS Assay for Inhibitors and Substrates of Cytochrome P450 2C19 (AID 899); further: nearly all actives have a fitted effect of over 60% in size; further: potency means the concentration at half of the fitted maximal effect
# Summary of the method: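 5nM enzyme + 10uM Luciferin-H EGE (=KM), 50mM KPO4; cpd pin-transferred, 10 min 37C; NADPH regen, 60 min 37C; stopped w/ luciferin detection reagent, 20 min; luminescence. Normalized to 57uM ketoconazole (AC100).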
# [2] = biological target: DNA dC->dU-editing enzyme APOBEC-3G (Homo sapiens) (UniProt Q9HC16); test: qHTS for inhibitors of Vif-A3G interactions: Validation (AID 588379); further: 0% is about no effect
# Summary of the method: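 HeLa cells stably expressing Vif and A3G-eYFP, 700 cells/well, incubated overnight at 37 deg C, then exposed to compound overnight at 37 deg C. Inhibition of Vif-mediated degradation read as increased yellow fluorescence (Ex 488/Em 500-530) by laser-scanning cytometry.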
# [3] = Confirmation and Secondary Assay for Modulators of Hemoglobin Beta Chain Splicing at IVS2 654 locus (AID 910);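 further: HeLa cells stably carrying EGFP split by mutant beta-globin IVS2-654 intron; per-well total GFP intensity by laser scanning cytometry after 2-day treatment; % of control where 0% means no effect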
# Summary of the method: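 Readout: per-well total peak green fluorescence (488 nm ex, 500–520 nm em) from objects 5–250 µm, reflecting correct splicing of an EGFP-654 reporter. Compounds were applied for 2 days at 37 °C to overnight-plated HeLa EGFP-654 cells; controls were DMSO and 500 nM IVS2-654 PNA.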
# [4] = Confirmation and Secondary Assay for Modulators of Hemoglobin Beta Chain Splicing at IVS2 705 locus (AID 930);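 further: HeLa cells stably expressing the EGFP-705 splicing reporter; % of control where 0% means no effect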
# Summary of the method: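 HeLa cells stably carrying EGFP interrupted by mutant beta-globin IVS2-705 intron (CMV-driven) were seeded at 500 cells/well, treated next day with compound for 2 days at 37C; corrected splicing restores EGFP, read as total peak GFP intensity per well.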
# [5] = qHTS Assay for Identification of Small Molecule Agonists for Hypoxia Response Element Signaling Pathway (AID 914; active means well fitted activation curve with a large enough effect in the signal ratio, with a control signal flat, not every such curve was filed as active; the % refers to the signal ratio; further: potency means the concentration at half of the fitted maximal effect; on activation: % of control where 0% means no effect); settings: ME-180 HRE-bla reporter, beta-lactamase ratio, CoCl2, 17 h; activation: stronger effect = higher value
# Summary of the method: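 ME-180 cells carrying an HRE-driven beta-lactamase reporter were treated with compounds in a titration series plus an EC50 level of CoCl2 for 17 h at 37 degrees Celsius; CCF4 readout as the 460nm/530nm ratio gave AC50 values.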
# [6] = biological target: Dual specificity protein kinase CLK4 (Homo sapiens) (UniProt Q9HAZ1); test: qHTS Assay for Inhibitors of CDC-like Kinase 4 (ADP-Glo Assay) (AID 1771); further: nearly all actives have a fitted effect of over 70% in size; further: potency means the concentration at half of the fitted maximal effect; on activity change, negative = inhibition: on the % scale 0 is the no-effect control and ±100 the full control effect
# Summary of the method: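 25 nM Clk4 with 100 uM RS repeat peptide and 1 uM ATP (final) in buffer with 2 mM MgCl2, 0.5 mM EGTA, 2.5 mM DTT, 0.01% Triton X-100; 1 h at room temperature; ADP-Glo luminescence for ADP formed.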
# [7] = biological target: Cytochrome P450 2C9 (Homo sapiens) (UniProt P11712); test: qHTS Assay for Inhibitors and Substrates of Cytochrome P450 2C9 (AID 883); further: potency means the concentration at half of the fitted maximal effect; nearly all actives have a fitted effect of over 60% in size
# Summary of the method: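 Inhibition of CYP2C9 is scored as loss of luminescence, with 57uM sulphaphenazole defining 100% inhibition. Substrate Luciferin-H is used at 100uM, equal to its KM; enzyme at 10nM in 25mM KPO4, 60 min at 37C with NADPH regeneration.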
# [8] = biological target: Cytochrome P450 2D6 (Homo sapiens) (UniProt P10635); test: qHTS Assay for Inhibitors and Substrates of Cytochrome P450 2D6 (AID 891); further: nearly all actives have a fitted effect of over 60% in size; further: potency means the concentration at half of the fitted maximal effect;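 on activity change, negative = inhibition: luciferin methyl ether substrate demethylated by CYP2D6 with NADPH regeneration; on the % scale 0 is the no-effect control and ±100 the full control effect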
# Summary of the method: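 Human CYP2D6 (5 nM) with 30 uM Luciferin-ME EGE (at Km) in 100 mM KPO4, compound preincubated 10 min, then NADPH regeneration system for 60 min at room temperature. Luciferin read by luminescence; normalized to 1.43 uM quinidine.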
# [9] = biological target: Rap guanine nucleotide exchange factor 3 (Homo sapiens) (UniProt O95398); test: Counterscreen qHTS for antagonist of cAMP-regulated guanine nucleotide exchange factor 3 (EPAC1) (AID 1645888);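 further: fluorescence loss as bound BODIPY-GDP is released from Rap1B; % of control where 0% means no effect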
# Summary of the method: (§1)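 Rap1B-BODIPY-GDP 250 nM + GDP 50 uM; cpds 7-pt, final 9.74 nM–152 uM (activator mode) or from 7.32 nM upwards (inhibitor mode); RT; FI 480/540 nm at 5 and 30 min, then ± cAMP, reread.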
# [10] = biological target: Rap guanine nucleotide exchange factor 3 (Homo sapiens) (UniProt O95398); test: Counterscreen qHTS for agonist of cAMP-regulated guanine nucleotide exchange factor 3 (EPAC1) (AID 1645889); further: % of control where 0% means no effect; nearly all actives have a fitted effect of over 40% in size
# Summary of the method: as §1
# [11] = biological target: Catechol O-methyltransferase (Homo sapiens) (UniProt P21964); test: Confirmatory Screen for Target Class Profiling of Small Molecule Inhibitors of Methyltransferases (AID 1745852); settings: MTase-Glo luminescence, SAH detection, recombinant enzyme; measured here: COMT max response; stronger effect = lower value; on activity change, negative = inhibition: on the % scale 0 is the no-effect control and ±100 the full control effect
# [12] = biological target: Guanidinoacetate N-methyltransferase (Homo sapiens) (UniProt Q14353); test: as above; settings: MTase-Glo luminescence, SAH detection, recombinant enzyme; at 57.3 µM (top of the series)
# [13] = biological target: Nicotinamide N-methyltransferase (Homo sapiens) (UniProt P40261); test: as above; settings: MTase-Glo luminescence, SAH detection, recombinant enzyme; measured here: NNMT max response; stronger effect = lower value
# [14] = biological target: Phenylethanolamine N-methyltransferase (Homo sapiens) (UniProt P11086); test: as above; settings: MTase-Glo luminescence, SAH detection, recombinant enzyme; measured here: PNMT max response; stronger effect = lower value
# Sequence of Phenylethanolamine N-methyltransferase (Homo sapiens) (P11086 whole entry, looked up): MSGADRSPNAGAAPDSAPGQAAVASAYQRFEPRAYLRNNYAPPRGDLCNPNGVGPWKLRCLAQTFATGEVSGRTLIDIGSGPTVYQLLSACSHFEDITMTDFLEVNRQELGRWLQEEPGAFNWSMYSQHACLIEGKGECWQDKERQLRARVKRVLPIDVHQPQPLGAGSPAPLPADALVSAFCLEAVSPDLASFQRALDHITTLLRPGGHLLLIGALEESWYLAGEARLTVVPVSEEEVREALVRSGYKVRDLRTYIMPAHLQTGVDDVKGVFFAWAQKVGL
# Sequence of DNA dC->dU-editing enzyme APOBEC-3G (Homo sapiens) (Q9HC16 whole entry, looked up): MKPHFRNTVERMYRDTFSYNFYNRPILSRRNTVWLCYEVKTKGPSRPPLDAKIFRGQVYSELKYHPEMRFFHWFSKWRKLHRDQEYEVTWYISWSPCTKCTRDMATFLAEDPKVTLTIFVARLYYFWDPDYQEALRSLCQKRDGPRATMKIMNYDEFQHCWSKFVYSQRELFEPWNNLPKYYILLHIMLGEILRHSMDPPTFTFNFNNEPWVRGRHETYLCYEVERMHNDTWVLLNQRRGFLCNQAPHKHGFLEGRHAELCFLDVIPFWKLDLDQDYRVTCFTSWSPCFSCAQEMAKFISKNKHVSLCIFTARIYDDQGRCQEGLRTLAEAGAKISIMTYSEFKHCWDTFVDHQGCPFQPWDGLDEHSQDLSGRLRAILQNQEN
# Sequence of Cytochrome P450 2C9 (Homo sapiens) (P11712 whole entry, looked up): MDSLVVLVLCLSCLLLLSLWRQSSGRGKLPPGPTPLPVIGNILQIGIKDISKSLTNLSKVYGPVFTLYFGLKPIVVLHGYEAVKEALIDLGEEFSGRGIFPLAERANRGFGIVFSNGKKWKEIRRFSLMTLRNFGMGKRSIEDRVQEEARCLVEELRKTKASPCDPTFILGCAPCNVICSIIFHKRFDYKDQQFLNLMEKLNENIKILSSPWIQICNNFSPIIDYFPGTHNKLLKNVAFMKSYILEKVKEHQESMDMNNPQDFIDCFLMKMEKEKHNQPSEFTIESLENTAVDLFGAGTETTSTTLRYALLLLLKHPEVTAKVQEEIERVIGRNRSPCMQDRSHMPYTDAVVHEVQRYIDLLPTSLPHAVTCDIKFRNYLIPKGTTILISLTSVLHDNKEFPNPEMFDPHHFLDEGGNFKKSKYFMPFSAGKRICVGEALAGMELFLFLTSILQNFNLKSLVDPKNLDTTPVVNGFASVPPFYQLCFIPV
# Sequence of Cytochrome P450 2D6 (Homo sapiens) (P10635 whole entry, looked up): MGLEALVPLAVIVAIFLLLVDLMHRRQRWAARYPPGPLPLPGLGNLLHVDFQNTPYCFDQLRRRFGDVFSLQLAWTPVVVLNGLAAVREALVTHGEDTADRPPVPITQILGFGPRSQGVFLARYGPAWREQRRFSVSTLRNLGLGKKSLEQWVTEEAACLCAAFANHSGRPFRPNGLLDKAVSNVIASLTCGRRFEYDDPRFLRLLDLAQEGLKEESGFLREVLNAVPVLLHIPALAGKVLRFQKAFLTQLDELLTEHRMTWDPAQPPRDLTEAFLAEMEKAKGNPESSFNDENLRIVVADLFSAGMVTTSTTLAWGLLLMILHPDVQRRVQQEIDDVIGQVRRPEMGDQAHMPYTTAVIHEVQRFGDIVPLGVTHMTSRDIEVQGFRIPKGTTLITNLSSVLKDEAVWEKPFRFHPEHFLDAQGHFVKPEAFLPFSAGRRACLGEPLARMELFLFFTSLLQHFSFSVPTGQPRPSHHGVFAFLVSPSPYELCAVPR
# Sequence of Dual specificity protein kinase CLK4 (Homo sapiens) (Q9HAZ1 whole entry, looked up): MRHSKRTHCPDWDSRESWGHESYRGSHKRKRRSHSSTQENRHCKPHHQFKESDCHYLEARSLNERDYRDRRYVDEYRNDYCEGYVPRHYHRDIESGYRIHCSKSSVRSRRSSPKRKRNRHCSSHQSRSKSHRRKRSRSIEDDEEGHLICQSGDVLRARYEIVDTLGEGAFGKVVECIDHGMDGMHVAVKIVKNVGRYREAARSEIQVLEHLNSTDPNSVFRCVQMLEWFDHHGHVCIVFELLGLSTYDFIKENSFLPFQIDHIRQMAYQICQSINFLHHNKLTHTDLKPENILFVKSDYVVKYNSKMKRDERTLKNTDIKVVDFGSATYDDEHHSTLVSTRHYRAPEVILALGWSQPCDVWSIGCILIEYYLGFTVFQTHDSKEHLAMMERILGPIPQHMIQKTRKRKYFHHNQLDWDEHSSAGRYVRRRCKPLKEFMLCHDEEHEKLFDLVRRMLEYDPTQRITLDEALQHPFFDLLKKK
# Sequence of Cytochrome P450 2C19 (Homo sapiens) (P33261 whole entry, looked up): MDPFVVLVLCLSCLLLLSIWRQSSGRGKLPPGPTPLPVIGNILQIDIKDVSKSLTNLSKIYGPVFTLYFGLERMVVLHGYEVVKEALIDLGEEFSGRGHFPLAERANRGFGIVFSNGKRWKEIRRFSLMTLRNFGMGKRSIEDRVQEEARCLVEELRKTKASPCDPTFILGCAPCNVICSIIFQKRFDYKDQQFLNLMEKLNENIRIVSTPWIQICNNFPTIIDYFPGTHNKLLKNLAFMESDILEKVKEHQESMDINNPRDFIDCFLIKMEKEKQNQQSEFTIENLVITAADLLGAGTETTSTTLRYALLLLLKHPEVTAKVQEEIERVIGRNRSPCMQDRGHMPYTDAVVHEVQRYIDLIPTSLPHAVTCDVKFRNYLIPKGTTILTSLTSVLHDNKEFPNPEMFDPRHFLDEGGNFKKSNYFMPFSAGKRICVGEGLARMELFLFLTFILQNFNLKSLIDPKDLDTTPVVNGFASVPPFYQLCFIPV
# Sequence of Rap guanine nucleotide exchange factor 3 (Homo sapiens) (O95398 whole entry, looked up): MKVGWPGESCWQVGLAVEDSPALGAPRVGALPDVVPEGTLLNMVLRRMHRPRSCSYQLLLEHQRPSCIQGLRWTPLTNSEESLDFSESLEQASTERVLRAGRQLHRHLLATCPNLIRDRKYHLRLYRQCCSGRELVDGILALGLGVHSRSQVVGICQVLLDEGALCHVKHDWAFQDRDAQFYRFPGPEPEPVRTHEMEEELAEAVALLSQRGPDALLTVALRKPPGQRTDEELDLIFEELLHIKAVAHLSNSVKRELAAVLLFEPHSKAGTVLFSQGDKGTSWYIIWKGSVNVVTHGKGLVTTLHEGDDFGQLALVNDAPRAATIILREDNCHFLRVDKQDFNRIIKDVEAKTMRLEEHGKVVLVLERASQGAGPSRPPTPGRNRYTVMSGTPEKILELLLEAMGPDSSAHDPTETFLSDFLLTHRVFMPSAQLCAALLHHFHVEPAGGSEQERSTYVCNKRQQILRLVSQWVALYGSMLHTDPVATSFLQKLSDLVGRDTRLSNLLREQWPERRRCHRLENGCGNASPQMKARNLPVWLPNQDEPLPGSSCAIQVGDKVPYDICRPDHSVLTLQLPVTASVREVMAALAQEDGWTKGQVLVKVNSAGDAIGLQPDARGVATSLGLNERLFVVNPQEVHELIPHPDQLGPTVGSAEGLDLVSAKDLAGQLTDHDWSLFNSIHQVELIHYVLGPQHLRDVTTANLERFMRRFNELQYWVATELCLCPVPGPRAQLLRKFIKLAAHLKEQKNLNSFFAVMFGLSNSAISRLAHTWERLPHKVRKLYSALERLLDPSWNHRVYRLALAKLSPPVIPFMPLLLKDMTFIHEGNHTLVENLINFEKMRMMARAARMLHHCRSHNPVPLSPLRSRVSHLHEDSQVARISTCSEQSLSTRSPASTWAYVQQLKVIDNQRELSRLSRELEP
# Sequence of Catechol O-methyltransferase (Homo sapiens) (P21964 whole entry, looked up): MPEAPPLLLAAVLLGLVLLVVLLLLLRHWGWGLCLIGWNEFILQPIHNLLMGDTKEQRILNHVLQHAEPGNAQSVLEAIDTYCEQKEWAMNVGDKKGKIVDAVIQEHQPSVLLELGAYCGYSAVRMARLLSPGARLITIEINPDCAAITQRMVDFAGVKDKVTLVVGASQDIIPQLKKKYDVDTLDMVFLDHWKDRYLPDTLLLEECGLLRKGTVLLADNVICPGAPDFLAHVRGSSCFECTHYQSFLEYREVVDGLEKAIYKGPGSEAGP
# Sequence of Nicotinamide N-methyltransferase (Homo sapiens) (P40261 whole entry, looked up): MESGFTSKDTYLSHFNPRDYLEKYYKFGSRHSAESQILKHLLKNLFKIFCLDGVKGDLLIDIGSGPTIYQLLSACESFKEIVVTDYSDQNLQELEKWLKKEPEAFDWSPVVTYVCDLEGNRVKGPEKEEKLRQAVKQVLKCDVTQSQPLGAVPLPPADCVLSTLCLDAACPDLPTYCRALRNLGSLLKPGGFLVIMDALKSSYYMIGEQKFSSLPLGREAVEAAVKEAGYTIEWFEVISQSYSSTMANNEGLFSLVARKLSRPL
structure (smiles),measurement,setting,value
N[C@H](C(=O)O)c1ccc(O)c(C(=O)O)c1,Potency,[1],inactive
same,outcome,[2],inactive
O=C(c1cccc(F)c1)N1CCC2(CCCN(c3cccc(-c4ccccc4)c3)C2)CC1,Potency,[1],7.94 µM (active)
COc1cccc(-c2ccc3ncnc(NCc4ccccc4OC)c3c2)c1,Potency,[3],inactive
same,outcome,[4],inactive
CS(=O)(=O)Nc1cccc(-c2ccc3ncnc(Nc4ccc(F)cc4)c3c2)c1,Potency,[3],inactive
same,outcome,[4],inactive
Clc1cccc2c1CN(C1=NCCN1)C2,outcome,[2],inactive
N#CCCn1c(=O)c(-c2cccs2)nc2cnc(N3CCOCC3)nc21,activation,[5],21.6% (inactive)
same,Potency,[6],inactive
COc1ccc(CNc2cc(-c3ccccc3C)ncn2)c(OC)c1,activation,[5],2.85% (inactive)
COc1cccc(Nc2ncc3ncc(=O)n(Cc4cccs4)c3n2)c1,Potency,[6],0.794 µM (active)
O=c1c(-c2ccc(Cl)cc2)nc2cncnc2n1Cc1ccccc1Cl,Potency,[1],3.98 µM (active)
same,activation,[5],25.2% (inactive)
O=c1c(-c2ccc(F)c(F)c2)nc2cncnc2n1Cc1ccccc1Cl,Potency,[7],5.01 µM (active)
same,Potency,[1],6.31 µM (active)
Cc1ccccc1-c1nc(N(C)Cc2ccco2)c2ccccc2n1,Potency,[8],3.16 µM (active)
same,Potency,[6],28.2 µM (active)
COc1cc(/C=C\c2ccc(OC)cc2OC)cc(OC)c1,Potency,[1],inactive
same,outcome,[2],inactive
O=c1c(-c2cc(F)cc(F)c2)nc2cnc(N3CCOCC3)nc2n1-c1ccccc1,Potency,[5],2.51 µM (active)
COc1ccc2[nH]cc(CCNc3nc(-c4cccc(C#N)c4)nc4ccccc34)c2c1,Potency,[6],28.2 µM (active)
CCCCCc1c2c(cc(O)c1C(=O)O)OC(=O)c1cc(C(=O)CCCC)c(OC)cc1O2,outcome,[9],inactive
same,outcome,[10],inactive
COc1ccc(CNc2ccnc(-c3cccc(C#N)c3)n2)c(OC)c1,Potency,[1],3.98 µM (active)
same,activation,[5],-5.53% (inactive)
same,Potency,[6],10 µM (active)
c1csc(CNc2ccnc(-c3ccc4c(c3)OCO4)n2)c1,Potency,[8],0.501 µM (active)
same,Potency,[1],5.01 µM (active)
COc1ccccc1-c1ccc2ncnc(N(C)Cc3ccco3)c2c1,Potency,[6],14.1 µM (active)
Cn1cccc1C(=O)N1CCC2(CCCN(c3cccc(-c4ccccc4)c3)C2)CC1,Potency,[7],3.98 µM (active)
Cc1c(CC(C)(C)C(=O)O)n(Cc2ccc(Cl)cc2)c2ccc(F)cc12,Potency,[7],0.501 µM (active)
same,Potency,[8],inactive
same,Potency,[1],316 nM (active) and inactive
same,outcome,[2],inactive
COc1cccc(Cn2c(=O)c(-c3ccc(Cl)cc3)nc3cnc(N4CCNCC4)nc32)c1,Potency,[6],inactive
Cn1cc(-c2nc3cnc(N4CCOCC4)nc3n(CCC#N)c2=O)c2ccccc21,Potency,[6],inactive
COc1cccc(-c2cc(NCc3ccc(OC)cc3OC)ncn2)c1,Potency,[1],5.01 µM (active)
same,activation,[5],1.95% (inactive)
COC(=O)C1=C(C)NC(C)=C(C(=O)OCCSc2ccccc2)[C@@H]1C,Potency,[7],3.16 µM (active)
same,Potency,[1],0.199 µM (active)
same,outcome,[2],inactive
COc1ccc(CNc2nc(-c3ccc4c(c3)OCO4)nc3ccccc23)c(OC)c1,Potency,[1],7.94 µM (active)
same,Potency,[6],inactive
COc1ccc(-n2c(=O)c(-c3ccc(Cl)cc3)nc3cnc(N(C)C)nc32)cc1,Potency,[5],3.16 µM (active)
same,Potency,[6],inactive
COc1cccc(-c2nccc(NCc3cccs3)n2)c1,Potency,[8],0.316 µM (active)
same,Potency,[6],8.91 µM (active)
COc1ccccc1CNc1nc(-c2cccnc2)nc2ccccc12,Potency,[6],10 µM (active)
COc1cccc(-c2nc(NCc3ccc(OC)cc3OC)c3ccccc3n2)c1,Potency,[6],inactive
COc1ccc(CNc2ncncc2-c2ccccc2C)c(OC)c1,Potency,[1],1.58 µM (active)
same,Potency,[6],inactive
N#C/C(=C\c1ccc(O)c(O)c1)C(=O)OCCc1cccs1,Potency,[1],6.31 µM (active)
same,outcome,[2],inactive
CN(C)c1ncnc2ccc(-c3ccccc3C(F)(F)F)cc12,Potency,[1],3.98 µM (active)
COc1ccc(CNc2ncnc3ccc(-c4c(C)noc4C)cc23)c(OC)c1,Potency,[5],2 µM (active)
same,Potency,[6],15.8 µM (active)
COc1c(O)cc2oc3cc(O)c(CC=C(C)C)c(O)c3c(=O)c2c1CC=C(C)C,Potency,[3],inactive
same,outcome,[4],inactive
same,outcome,[2],inactive
c1ccc(CNc2ccnc(-c3ccc4c(c3)OCO4)n2)cc1,Potency,[3],inactive
same,outcome,[4],inactive
Cc1cnc(CNc2cc(-c3ccccc3C(F)(F)F)ncn2)cn1,activation,[5],4.59% (inactive)
O=C(CCCCCN1C(=O)c2cccc3cccc(c23)C1=O)NO,activity,[11],0.323%
same,"activity change, negative = inhibition",[12],0.722%
same,activity,[13],-12.3%
same,activity,[14],-6.54%
COc1ccc(-c2nc3cnc(N(C)C)nc3n(C[C@H]3CCCO3)c2=O)cc1,Potency,[6],inactive
